Experimental data as given in PubChem BioAssay (NCI).
The panel holds about 83,000 compounds, 20% with a hit somewhere; the sample as a whole holds those more often.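 Note: values are percent growth. 100 is the growth of untreated cells, values between 100 and 0 indicate rising inhibition; between -100 and 0 indicates cell death.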 Values without a mark were called inactive. Activity calls are given as the source filed them.

Each compound was assayed on BT-549 breast (assay: NCI-60 one-dose screen, 48 h (100 = growth as untreated, 0 = no growth, -100 = all killed)). Settings: 10 µM unless noted.
Protocol: Growth inhibition of the BT-549 human tumor cell line is measured as a screen for anti-cancer activity. Cells are grown in 96 well plates and exposed to the test compound for 48 hours. Compounds are tested at a single concentration, which is 10^-5 M for most compounds. The reported endpoint is percent growth (GI% or GIPRCNT), where numbers from 0 - 100% represent growth inhibition, and numbers from -100% - 0 represent cell death. For example, a value of 40 represents 60% growth inhibition. A value of 0 means no net growth occurred over the course of the experiment. A value of -40 indicates 40% of cells at the beginning of the experiment died by the end of the experiment. A value of -100 means all cells are dead at the end of the experiment.
NCI-60 Human Tumor Cell Lines Screen was performed using the standard one-dose NCI protocol, which is described in more detail at https://dtp.cancer.gov/discovery_development/nci-60/default.htm.
Compounds with GIPRCNT values below 10 were considered active. Activity score was based on GIPRCNT using the following formula: […]
Score is 0 for GIPRCNT values of 100 or above, 50 for GIPRCNT values of 0, and 100 for GIPRCNT values of -100.

Compound | growth
C/C(=N\NC(=O)CSc1nc2ccccc2c(=O)n1CCc1ccc(S(N)(=O)=O)cc1)c1ccc(Br)cc1 | 93.9%
CN(C)c1nc(-c2cccs2)n2nc(-c3ccc(Cl)cc3)cc2n1 | 68.7%
CN(C)c1nc(-c2ccco2)n2nc(-c3ccc(Cl)cc3)cc2n1 | 86.7%
CCN(CC)c1ccc(/C=N/NC(=O)c2ccc(S(C)(=O)=O)cc2)c(O)c1 | 30.7%
O=C(Nc1cccc(-n2ccc3c(NC(=O)c4ccccc4)nccc32)c1)c1ccc(Cl)c(Cl)c1 | -75.7% (active)
Nc1ncnc2c1N=C(c1ccc3c(c1)OCO3)CC(c1ccc(Cl)cc1)N2 (stereo not given) | 81.2%
COc1ccc2nc(-c3ccc(-c4noc(-c5ccc(Cl)cc5)n4)cc3)[nH]c2c1 | 74.8%
CCOC(=O)c1ccc2c(c1)nc(-c1ccc(Cl)cc1)n2-c1cc(C(C)(C)C)[nH]n1 | 16.8%
O=C(Nc1cccc(-n2ccc3c(NC(=O)c4ccccc4)nccc32)c1)c1ccc(N2CCOCC2)c(C(F)(F)F)c1 | 25.2%
CN1CCCN(CCNc2nccc(-c3c(-c4cccc(O)c4)nc4sccn34)n2)S1(=O)=O | 62.9%
CNC(=O)OC1C(O[C@H]2C[C@H]3[C@@H]4CC=C5C[C@@H](O)CC[C@]5(C)[C@H]4CC[C@]3(C)[C@H]2[C@H](C)C(=O)CCC(C)C)OCC(O)C1OC1OCC(O)C(O)C1OC(=O)c1ccc(OC)cc1 (stereo not given in full) | 18.3%
COc1ccc(C2=NNC(c3ccc(Oc4nc5c(c(=O)n(C)c(=O)n5C)n4C)c(OC)c3)C2)cc1 (stereo not given) | 88.6%
CC(=O)CC(c1ccc([N+](=O)[O-])cc1)c1c(O)c2ccccc2oc1=O (stereo not given) | 88.5%
O=C1CCCN1C(O)CCN(Cc1ccccc1)Cc1ccc(Cl)cc1 (stereo not given) | 105%
COc1cc2c(cc1OC)-c1cc(OC)c(OC)cc1C(CN(C)C)C2 (stereo not given) | 45.8% [100 µM]
Nc1c(C(=O)Nc2ccccc2)sc2nc3c(cc12)C(=O)CCC3 | 65.7%
CCNC(=O)c1ccc2c(c1)nc(-c1ccc(Cl)cc1)n2-c1cc(C(C)(C)C)[nH]n1 | 41.8%
C=C(C)[C@@H]1CC[C@]2(C(=O)NC(COC(=O)C(Cl)Cl)(COC(=O)C(Cl)Cl)COC(=O)C(Cl)Cl)CC[C@]3(C)[C@H](CC[C@@H]4[C@@]5(C)CC[C@H](OC(C)=O)C(C)(C)[C@@H]5CC[C@]43C)[C@@H]12 | 80.4%
C=CCN(CC#N)CC=C | 116%
CC(C)c1nc2ccccc2n1CC(=O)N/N=C/c1cccc(O)c1 | 99.7%

Compound | growth
Cc1ccsc1C(=O)CC(=O)C(F)(F)C(F)(F)C(F)(F)F | 125%
O=S1(=O)NCCCN1CCNc1nccc(-c2c(-c3cccc(O)c3)nc3sccn23)n1 | 86%
COc1cc(C)c(Cl)cc1C1=NN(c2ccc(S(N)(=O)=O)cc2)C(/C=C/c2ccccc2)C1 (stereo not given) | 107%
COc1ccc([C@H]2c3[nH]c4ccccc4c3C[C@H]3C(=O)N(CCCCCCC(=O)NO)CC(=O)N23)cc1 | 62.4%
N/C(=C\C(=O)n1nc(-c2ccccc2)cc1N)c1ccccc1 | 30.1%
CO[C@H](C(=O)[C@@H](O)[C@@H](C)O)[C@@H]1Cc2cc3cc(O[C@H]4C[C@@H](O[C@H]5C[C@@H](O)[C@H](O)C(C)O5)[C@H](O)C(C)O4)c(C)c(O)c3c(O)c2C(=O)[C@H]1O[C@H]1C[C@@H](O[C@H]2C[C@@H](O[C@H]3C[C@](C)(O)C(=O)C(C)O3)[C@@H](O)C(C)O2)[C@H](O)C(C)O1 (stereo not given in full) | -24.5% (active)
CC1OC(n2c3ccccc3c3c4c(c5c6ccccc6[nH]c5c32)C(=O)N(CCN[C@H]2CCC[C@@H]2N)C4=O)CC(O)C1O (stereo not given in full) | 46.9%
ClC1=NC(Cl)C(Cl)=N/C1=N\c1ncn[nH]1 (stereo not given) | 91.4%
CCOC(=O)Nc1ccc2nc(Sc3ccc(Cl)cc3)sc2c1 | 58.5%
O=C(Nc1ccc(Br)cc1)c1ccc(Cl)c(Cl)c1 | 60.6%
CN1C2CCC1/C(=C\c1ccc(F)cc1)C(=O)/C2=C/c1ccc(F)cc1 | 39.6%
O=C(O)CSc1ccc(NCc2oc(CO)cc(=O)c2O)cc1 | 92.8%
CC(C)c1ccc(-c2cnc3nonc3n2)cc1 | 7.62% (active)
COc1cc(/C=C/c2cc(/C=C/c3ccc(O)c(OC)c3)n(C(=O)c3ccccc3Br)n2)ccc1O | 14.5%
c1ccc2c(N=NSc3ncnc4nc[nH]c34)c3ccccc3nc2c1 | 27.9%
COc1ccc(/C=N/NC(N)=S)c(OC)n1 | 102%
CCCCn1cnc2c(SCc3ccc([N+](=O)[O-])cc3)nc(N)nc21 | 90.4%
COc1ccc(-c2cc(C(=O)Nc3ccc(Br)cc3)nc3[nH]c(=O)sc23)cc1 | 47%
CCN1CCN(Cc2ccc(NC(=O)Nc3ccc(-n4ccc5c(NC(=O)c6ccccc6)nccc54)cc3)cc2C(F)(F)F)CC1 | 68.5%
C=CC(=O)N1CN(C(=O)C=C)CN(C(=O)C=C)C1 | 76.3%
